# Data reported in the supplement of paper PMC10338343.
# ± gives the standard deviation. Over roughly 8,200 sequences, “pre-steady-state target cleavage rate” has its median near 0.024; the highest 2% begin near 1.3. This is one part of a sample in which the highest values are shown more often than they occur.
# System: MIWI (PIWIL1) piRISC loaded with L1MC piRNA (30 nt)
# Experiment: pre-steady-state target cleavage rate (min^-1); MIWI and MILI are mouse PIWI proteins and EfPiwi is from a freshwater sponge; tags in brackets are library labels; higher = faster piRNA-guided slicing of the target
# Conditions: guide: L1MC piRNA 5'p-UAACUAAAUACUAUGCAAGCUGUAGGUCCU
# How it was run: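 In HEPES–potassium acetate buffer at 33 °C, […] transcribed, DNA-blocked target RNA library was mixed with 1 nM active affinity-purified piRISC carrying one synthetic guide, with or without 500 nM GTSF1 partner protein, for 0–8 or 0–960 min. Uncleaved targets were sequenced and normalised to depth and to weakly complementary targets; three trials were pooled and k3 was capped at 0.0001 min^-1. The pre-steady-state cleavage rate followed from a burst-and-steady-state fit.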
# [1] = auxiliary factor: 500 nM mouse GTSF1
# [2] = auxiliary factor: none (no GTSF1)
# 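Also: 1 nM active piRISC with 0.1 nM target library at 33 °C single turnover.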
Sequence,pre-steady-state target cleavage rate [1],pre-steady-state target cleavage rate [2]
UCGACCUACAGCUUGCAAGUAUUUAGUUA,0.427 ± 0.038,0.00682 ± 0.0023
UCCUGGUACACCUUGCAUAGUAUAUAGUUA,0.555 ± 0.09,0.00685 ± 0.0027
AUGACCUACAGCUUGCAUAGUAUUUAGUUA,1.06 ± 0.03,0.0859 ± 0.013
UCCUGCAACAGCUUGCAUAGUAUUUAGUUA,1.57 ± 0.12,0.0696 ± 0.017
UGGACCUACAGCUGUGCAUAGUAUUUAGUUA,1.28 ± 0.11,0.0389 ± 0.0098
UGGACCUACAGCUUGCAAUGUAUUUACAAA,0.0217 ± 0.0068,–
UCCUCGUACAGCUUGCAUAGUAUUUAGUAA,0.903 ± 0.048,0.0263 ± 0.0049
ACGUCCUACAGCUUGCAUAGUAUUUAGUUA,1.52 ± 0.055,0.0835 ± 0.013
UCCACCUACAACUUGCAUAGUAUUUAGUUA,0.869 ± 0.025,0.0505 ± 0.0067
UCCUGGAUGUCCUUGCAUAGUAGUUAGUUA,0.00603 ± 0.0046,0.00268 ± 0.0023
UCCUGGAUCAGCUUGCAUAGUAUUAUGUAA,0.0189 ± 0.0065,0.00377 ± 0.0026
UCCUGGUACAGCUUGCAUAGUGAUUUAGUUA,0.0476 ± 0.011,0.00639 ± 0.0029
UCCACCAUCAGCUUGCAUAGUAUUUAGUAA,0.68 ± 0.029,0.0248 ± 0.0047
UCCACCUACAGCAAGCAUAGUAUUUAGAAA,0.243 ± 0.035,–
UCCUGGUACAGCUUGCAUACAAUUUAGUAA,0.0076 ± 0.0052,–
UGGAGCUACAGCUUGCAUAGUAUUUUGUUA,0.992 ± 0.05,0.0525 ± 0.0077
UCGAGCUACAGCUUGCAUAGUAUUUAGAAA,0.407 ± 0.039,0.0061 ± 0.0023
UCGCCUACAGCUUGCAUAGUAUUUAGUUA,1.5 ± 0.066,0.0743 ± 0.014
UCGACCAACAGCUUCCAUAGUAUUUAGUUA,0.0723 ± 0.016,0.0035 ± 0.0011
UCCACCAACAGCUUCCAUAGUAUUUAGUUA,0.0426 ± 0.015,0.00399 ± 0.0017
UGCACCUUCAGCUUGCAUAGUAUUUAGUUA,1.08 ± 0.091,0.0562 ± 0.011
UCCACCUACAGCGUUGCAUAGUAUUUAGUUA,1.03 ± 0.13,0.0279 ± 0.005
UCCACGAACAGCUUGCAUAGUAUUUAGAAA,0.328 ± 0.039,0.00702 ± 0.0022
UCCUCCUACAGCUGUGCAUAGUAUUUAGUUA,1.18 ± 0.064,0.0204 ± 0.0047
UCCUGGUACAGCUUGCAUAGUUUUUAGAUA,0.136 ± 0.043,0.00988 ± 0.0027
UCCUCGUACAGCUUGCAUAGUAUUUAGAAA,0.363 ± 0.029,0.00538 ± 0.0021
UCCACGUACAGCUUGCAUAGUAUUUAGUUA,1.35 ± 0.047,0.0658 ± 0.0097

Sequence,pre-steady-state target cleavage rate [1],pre-steady-state target cleavage rate [2]
UCCUGCUACAGCUUGCAUAGUAUUUUCAUA,0.295 ± 0.055,–
AGGACCUACAGCUUGCUAGUAUUUAGUUA,0.179 ± 0.041,0.00501 ± 0.0024
UCCUGCUACAGCUUGCAUUCUAUUUACAAA,0.0158 ± 0.0068,–
UCCACCUAGAGCUUGCAUAGUAUUUAGUUA,0.593 ± 0.06,0.0282 ± 0.0051
UCGACGAACAGCUUGCAUAGUAUUUAGUAA,0.962 ± 0.062,0.0577 ± 0.013
UCCUGCUACAGCUAGCAUAGUAUUUACAAA,0.234 ± 0.049,–
UCGACCUACACCUUGGAUAGUAUUUAGUUA,0.854 ± 0.076,0.0364 ± 0.0044
UCCUGCUACAGCUUGCUAUAGUAUUUAGUUA,0.0317 ± 0.011,–
UGGACCUACAGCUGGCAUAGUAUUUAGUUA,1.04 ± 0.044,0.0463 ± 0.011
UCCUGGAUCAGGAAGCAUAGUAUUUAGUUA,0.00993 ± 0.0028,–
UCCUCCUACAGCUUGCAUAGUAAUUAGAUA,0.297 ± 0.047,0.00556 ± 0.0028
UCCUGGUACAGCUUGCAUAGUUAUUAGUUA,0.115 ± 0.018,0.018 ± 0.0051
UCCUGGAACUGCUAGCAUAGUAUUUAGUUA,0.534 ± 0.037,0.00949 ± 0.0035
UCCUGGAUCUGCUUGCAUUGUAUUUAGUUA,0.228 ± 0.037,0.0147 ± 0.0049
UCGACCUACAGCUUGGAUAGUAUUUAGAAA,0.372 ± 0.044,0.00679 ± 0.002
AGGAGGUACAGCUUGCAUAGUAUUUAGUUA,1.5 ± 0.072,0.0721 ± 0.011
UCGCCCUACAGCUUGCAUAGUAUUUAGUUA,1.32 ± 0.055,0.0692 ± 0.011
UGGACCUACGAGCUUGCAUAGUAUUUAGUUA,0.657 ± 0.11,0.0557 ± 0.013
UCCUCCUACAGCUUACAUAGUAUUUAGUUA,1.14 ± 0.031,0.0275 ± 0.0041
UCCUGGAUGUGCUUGCAUAGUAUUUAGAUA,0.118 ± 0.023,0.0188 ± 0.0067
AGGACCUACUGCUUGGAUAGUAUUUAGUUA,1.34 ± 0.052,0.061 ± 0.0085
AGGUCCUACAGCAUGCAUAGUAUUUAGUUA,1.33 ± 0.062,0.107 ± 0.026
UCGACUCUACAGCUUGCAUAGUAUUUAGUUA,1.48 ± 0.06,0.0579 ± 0.0096
UCGACCUUGUGCUUGCAUAGUAUUUAGUUA,0.871 ± 0.038,0.0513 ± 0.0098
AGGACCGACAGCUUGCAUAGUAUUUAGUUA,1.21 ± 0.058,0.0903 ± 0.017
AGGAGCAACAGCUUGCAUAGUAUUUAGUUA,1.67 ± 0.069,0.0907 ± 0.016
UCCUGGAUGAGCUUGCAUAGUAUUUAGUAUA,0.702 ± 0.054,0.0165 ± 0.0055

Sequence,pre-steady-state target cleavage rate [1],pre-steady-state target cleavage rate [2]
AGGACCUACAGCUUGCAUAGAAUUUAGUUA,0.559 ± 0.044,0.0408 ± 0.011
UCCUGGUAUCAGCUUGCAUAGUAUUUAGUUA,0.546 ± 0.06,0.062 ± 0.014
UCGUCCUACAGCUUGCUUAGUAUUUAGUUA,1.43 ± 0.047,0.0358 ± 0.0073
UCCUCCUACAGCGUGCAUAGUAUUUAGUUA,1.4 ± 0.042,0.0379 ± 0.0072
AGGAGCUACAGCUUGCAUAGUAUUUAGUAA,1.02 ± 0.092,0.0616 ± 0.012
UCCAGCUACACCUUGCAUAGUAUUUAGUUA,0.797 ± 0.034,0.0443 ± 0.0068
UGGACCUACAGCAUGCAUAGUAUUUAGUUA,1.38 ± 0.078,0.0549 ± 0.011
UCCUGGUACUGCUUGCAAAGUAUUUAGUUA,0.46 ± 0.036,0.0221 ± 0.0052
UCCUCCAACAGCUUGCAUAGUAUUUAGAUA,0.491 ± 0.042,0.0201 ± 0.0048
UCCUCGAUCAGCUUGCAUAGUAUUUAGUUA,1.58 ± 0.056,0.0718 ± 0.013
UCCUGGAUGAGCUUGCAAAGUAUUAAGUUA,0.331 ± 0.035,0.00974 ± 0.0037
UGCACCUAGAGCUUGCAUAGUAUUUAGUUA,1.2 ± 0.25,0.0155 ± 0.0045
UCCUGGAUGAGCUUGCAAAGUAUUUUGUUA,0.267 ± 0.029,0.0136 ± 0.0037
UCGACCUACAGCGUUGCAUAGUAUUUAGUUA,1.21 ± 0.073,0.0561 ± 0.01
UCGACCUACAGCUUGAAUAGUAUUUAGUUA,1.48 ± 0.05,0.0397 ± 0.0067
UCCUGGAACAGCUUGUAUAGUAUUUAGUUA,1.37 ± 0.056,0.0564 ± 0.012
UCGACCUACAGCUUGGAUAGUAUUUAGUUA,1.72 ± 0.055,0.0599 ± 0.01
AGGACCUACAGCUUGCAUAGUAUAAAGAAA,0.434 ± 0.077,–
UCCUGCUCACAGCUUGCAUAGUAUUUAGUUA,1.37 ± 0.076,0.0748 ± 0.014
AGGACCUACAGCUAUGCAUAGUAUUUAGUUA,0.962 ± 0.052,0.0545 ± 0.011
AGGACCUACAGCUUGCUUAGUAUUUAGUUA,1.43 ± 0.071,0.066 ± 0.015
UCCUGGAACAGCAUGCAUAGUAUUUAGUAA,0.695 ± 0.061,0.0107 ± 0.0026
ACGAGCUACAGCUUGCAUAGUAUUUAGUUA,1.54 ± 0.057,0.094 ± 0.016
UCGACCUUACAGCUUGCAUAGUAUUUAGUUA,1.47 ± 0.057,0.091 ± 0.02
UCGACCUACAGCUUGCAUAGUAUUAUAGUUA,1.32 ± 0.076,0.0387 ± 0.007
